A number with no mark means an inactive call.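 How the source made its calls: active means RAM network inhibition above 8.4% in each of two replicates, 3 SD over the compound average; inconclusive means above 8.4% inhibition in only one replicate; inactive means 8.4% inhibition or less in each replicate.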
assay: RAM signaling pathway blockade in yeast – S. cerevisiae, Pdr1DBD-CYC8 efflux-inhibited sensitized strain, primary screen (AID 1298);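 further: 0% = DMSO untreated cells without growth and 100% = 10 µM 1-NA-PP1 full growth; higher means more yeast growth rescued from 5-FOA killing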; conditions: S. cerevisiae cbk1-as DSE1-URA3 strain, 5-FOA growth OD615, 2 d; at 50 µM; stronger effect = higher value

SMILES	RAM network inhibition [%]
COc1ccc(C(=O)OCCN2C(=O)c3ccccc3C2=O)cc1OC	0.93
CCOC(=O)C1CCN(C(=O)c2ccc(NC(=O)C3CCCO3)cc2)CC1 (stereo not given)	3.28
COCC(=O)NCc1nc2ccccc2[nH]1	2.13
COc1ccc(NC2=NCC(=O)N2c2ccccc2)c(OC)c1	5.45
O=C(NCc1nc2ccccc2[nH]1)c1ccc(S(=O)(=O)N2CCOCC2)cc1	3.06
COc1ccccc1N1CCN(C2=CC(=O)CCC2)CC1	2.91
CCn1cc(C(=O)N2CCN(c3ccccn3)CC2)c2cc(OC)c(OC)cc2c1=O	6.02
Cc1ccc(Cc2cnc(N)s2)o1	5.71
COc1ccccc1NC1=NCC(=O)N1Cc1ccccc1	4.78
COc1ccccc1N1CCN(CC(=O)Nc2cc(C)nn2-c2nc(C)cc(C)n2)CC1	6.51
C(=N\n1cnnc1)/c1ccc(N2CCOCC2)s1	8.67
Cc1cc2cc(CN(Cc3ccc4c(c3)OCO4)C(=O)c3cnccn3)c3nnnn3c2cc1C	5.81
CCOC(=O)C1CCCN(C(=O)CNC(=O)Cn2ccc3ccccc3c2=O)C1 (stereo not given)	4.63
CN(C(=O)c1ccc(NC(=O)c2cnccn2)cc1)C1CCCCC1	6.39
CN(C)CCCNC(=O)CC(c1ccc(F)cc1)c1ccco1 (stereo not given)	5.45
CCOC(=O)C1=CSC2=NS(=O)(=O)CCN12	-0.32
O=C(Nc1ccc(Br)cc1Cl)c1cnccn1	2.32
CN1CCc2c(sc3nc(SCC(N)=O)n(-c4ccccc4)c(=O)c23)C1	3.54
O=C(Nc1nnc(-c2ccc3c(c2)CCCC3)o1)c1ccccc1Cl	4.48
CSC(=NCCCN1CCOCC1)NS(=O)(=O)c1cccs1	1.45

SMILES	RAM network inhibition [%]
O=C(N=c1nc2ccccn2s1)c1ccccc1	6.13
CCN(CC)CCOc1c(Br)ccc2c1sc1nc3n(c(=O)c12)CCC3	5.14
Cn1cnnc1SCc1ccc(C(=O)O)cc1	1.81
CCC(=O)N1CCc2cc(Br)cc(S(=O)(=O)N3CCN(c4ccccn4)CC3)c21	9.66
Cc1cc(=O)n2[nH]c(C)c(-c3ccc(Cl)cc3)c2n1	5.64
Cc1ccc2c(c1)c(C)c(C)n2CC(O)Cn1nc(C)cc1C (stereo not given)	0.58
Cc1cccc(N(CC(=O)Nc2c(C)n(C)n(-c3ccccc3)c2=O)S(C)(=O)=O)c1C	5.77
O=C(CSc1oc(-c2ccc(F)cc2)nc1S(=O)(=O)c1ccccc1)NCC1CCCO1 (stereo not given)	6.86
CCOc1ccccc1NC(=O)CSc1nnc(-c2cnccn2)n1C	5.04
CC1(C)Cc2c(c(=S)nc(-c3ccccc3)n2CCOCCO)CO1	4.58
COc1ccc(-c2cc3ccccc3n2CC(O)Cn2nc(C)cc2C)cc1 (stereo not given)	7.69
CCOc1cc(CNC(=O)CN2C(=O)c3ccccc3S2(=O)=O)ccc1OC	0.32
CNC(=O)C1C2C=CC3(O2)C1C(=O)N(CCOC)C3C(=O)NCc1ccc(OC)cc1 (stereo not given)	2.29
COc1ccc(NS(=O)(=O)c2cccc(-c3nnc4n3CCCCC4)c2)cc1	1.97
CC(C)(C)NS(=O)(=O)c1ccc(OCC(=O)Nc2ccc3c(c2)OCCO3)cc1	7.73
O=c1[nH]c2ccc(S(=O)(=O)NCc3ccccn3)cc2s1	6.28
O=C(Nc1cccc(Cl)c1Cl)c1ccncc1	4.88
Cn1ccnc1SCC(=O)NC1CCCCC1	1.87
O=C(Nc1ccc(Cl)cc1)c1ccncc1	6.15
CCn1cc(C(=O)NC2CCCCCC2)c2cc(OC)c(OC)cc2c1=O	4.11

Source: PubChem BioAssay
